Measurements taken from the supplement of paper PMC6555819.

What was measured:
Test in all cases: PBM binding z-score (relative to random genomic background probes); higher = stronger binding; sequences stand for … in GC…GCGATTGACAGCGTAGAATGAAGG
[1] = tested on: FXR:RXRa (NR concentration 270 nM, RXRa partner concentration 90 nM)
In short: (§1)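 Custom Agilent 4×180K protein-binding microarrays carried double-stranded probes. Their 34-nt variable regions held direct-repeat seeds, single-nucleotide variants, half-site ablations and random human genomic background sequences. Arrays were incubated 1 h with ligand-free nuclear receptor dimers in PBS pH 7.4, 2% milk, 0.02% Triton X-100, 1 mM DTT, 0.2 mg/mL BSA and 0.4 mg/ml salmon testes DNA. Antibodies against each partner (one per run) detected binding, and scanned fluorescence was regression-normalized. Binding z-scores use random background probes as reference.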

[2] = tested on: LXRa:RXRa (NR concentration 270 nM, RXRa partner concentration 90 nM)
In short: as §1

[3] = tested on: LXRa homodimer (NR concentration 270 nM)
In short: as §1

[4] = tested on: LXRb:RXRa (NR concentration 270 nM, RXRa partner concentration 90 nM)
In short: as §1

[5] = tested on: LXRb homodimer (NR concentration 270 nM)
In short: as §1

[6] = tested on: PPARa:RXRa (NR concentration 270 nM, RXRa partner concentration 90 nM)
In short: as §1

[7] = tested on: PPARg:RXRa (NR concentration 180 nM, RXRa partner concentration 90 nM)
In short: as §1

[8] = tested on: PPARg:RXRa 270nM:90nM, anti-RXR (NR concentration 270 nM, RXRa partner concentration 90 nM)
In short: as §1

[9] = tested on: PPARg:RXRa 30nM:10nM, anti-RXR (NR concentration 30 nM, RXRa partner concentration 10 nM)
In short: as §1

[10] = tested on: PPARg:RXRa 90nM:30nM, anti-RXR (NR concentration 90 nM, RXRa partner concentration 30 nM)
In short: as §1

[11] = tested on: PPARg:RXRa DBDmut IVT, anti-RXR (DBD mutation: RXRa K156A/R161A, NR concentration 270 nM, RXRa partner concentration 90 nM)
In short: as §1

[12] = tested on: PPARg:RXRa IVT, anti-PPARg (NR concentration 270 nM, RXRa partner concentration 90 nM)
In short: as §1

[13] = tested on: PPARg DBDmut:RXRa IVT, anti-PPARg (DBD mutation: PPARg1 K132A/R137A, NR concentration 270 nM, RXRa partner concentration 90 nM)
In short: as §1

[14] = tested on: PPARg DBDmut IVT, anti-PPARg (DBD mutation: PPARg1 K132A/R137A, NR concentration 270 nM)
In short: as §1

[15] = tested on: PPARg homodimer (NR concentration 180 nM)
In short: as §1

[16] = tested on: PXR:RXRa (NR concentration 270 nM, RXRa partner concentration 90 nM)
In short: as §1

[17] = tested on: PXR homodimer (NR concentration 270 nM)
In short: as §1

[18] = tested on: RARa:RXR (NR concentration 270 nM, RXRa partner concentration 90 nM)
In short: as §1

[19] = tested on: RARa homodimer (NR concentration 270 nM)
In short: as §1

[20] = tested on: RARb:RXRa (NR concentration 270 nM, RXRa partner concentration 90 nM)
In short: as §1

Sequence	PBM binding z-score [1]	PBM binding z-score [2]	PBM binding z-score [3]	PBM binding z-score [4]	PBM binding z-score [5]	PBM binding z-score [6]	PBM binding z-score [7]	PBM binding z-score [8]	PBM binding z-score [9]	PBM binding z-score [10]	PBM binding z-score [11]	PBM binding z-score [12]	PBM binding z-score [13]	PBM binding z-score [14]	PBM binding z-score [15]	PBM binding z-score [16]	PBM binding z-score [17]	PBM binding z-score [18]	PBM binding z-score [19]	PBM binding z-score [20]
GAAACGAGGGCAAAGTTGATAGCATCTGTCGACG	1.38	1.27	-0.429	1.02	-0.45	4.4	7.78	7.51	7.45	8.19	5.26	5.32	0.311	0.0519	0.722	1.32	0.236	1.98	0.209	2.38
ATACGTAGGTTAAGGGTCATTCAGGTTGGTTCGC	5.1	4.98	2.92	4.46	1.03	5.41	7.56	7.6	6.33	8.26	1.41	3.8	0.783	0.775	3.98	5.7	2.65	6.55	2.24	3.7
TCATATGGGTAAACAGGTGAAAGTCCGTAAGTTA	0.13	0.314	-0.0837	0.449	-0.731	1.85	2.04	2.98	2.52	2.89	4.06	3.99	0.27	0.486	0.322	0.505	0.00205	0.571	-0.0494	0.316
ATCTCTAGGTAACACTCAGTTCAGTGAAGAACGC	0.92	1.1	0.849	0.889	1.26	1.07	0.692	0.736	0.527	0.515	3.97	2.95	1.8	2.07	1.13	1.94	2.42	1.13	1.39	1.06
ATCTCTAGGTAAACTTCAGTGAAAGATCGATAGA	0.831	0.515	0.351	0.0821	1.21	0.408	0.488	0.399	0.397	0.45	2.68	2.02	1.5	1.2	0.999	0.0812	0.42	0.344	1.42	0.268
TAGCCTAGGTCATTGGCCAGTATACCACGCGAAC	4.93	3.34	0.738	2.61	0.254	3.41	2.4	2.49	0.453	1.44	1.38	2.72	0.244	-0.771	1.49	1.56	-0.368	2.16	-0.259	3.57
TCAGACAGGTGAAGGTAACTCGGGTACGCAGTCG	1.07	2.93	0.00206	1.44	-0.167	1.46	0.656	2.33	3.89	3.22	2.75	1.56	-0.468	-0.323	0.71	0.846	0.151	0.795	0.419	1.46
CAAACTAGGTCATAGGTCAAAGTCGAGCCAACCA	7.12	5.85	3.78	5.36	1.14	7.84	12.8	10.5	11.6	12	8.12	8.93	3.18	1.68	3.4	5.05	0.241	7.38	0.929	4.76
ACTATTAGTTGAGACGAGAGCAACCGATAGGTTG	-0.0812	-0.233	-0.161	-0.216	0.14	-0.533	0.493	-0.133	0.37	0.081	-0.112	-0.0541	0.442	0.157	0.139	-0.467	-0.273	-0.313	0.747	-0.263
CGTCAACGTTCAAGGTAACGTAACAGAAAGCAGC	-0.152	-0.339	-0.374	-0.129	-0.566	-0.0131	0.721	-0.237	-0.128	-0.193	-0.333	0.375	-0.0516	-0.229	-0.442	-0.292	-0.379	-0.0345	-0.412	0.89
CCTACTGGGCCATTCAAAGGTCATTGATCATATG	3.24	4.61	6.31	4.29	0.576	4.43	3.07	4.03	1.44	3.35	4.67	4.81	-0.127	-0.542	2.61	5	2.28	5.19	0.686	3.72
CGTCCAAGGTCAAGGCTAGGTCAGTGAAAGCATT	7.26	5.52	1.5	4.11	-0.26	5.33	4.97	5.35	1.61	4.01	3.68	4.19	-0.104	-0.338	5.83	5.03	1.42	6.19	1.29	5.43
CCTAGCAGGCCAATCTGGGTCACGCAAGGCTTGA	1.04	1.43	-0.342	0.849	-1.08	3.34	3.18	3.08	0.775	2.35	4.65	5.54	0.23	-0.484	0.454	1.48	-0.572	2.17	-0.583	1.92
CAAAGTAGGTCAAAGGTCAAAGTCGAGCCAACCA	8.51	7.21	5.79	7.26	3.36	7.84	14.1	11.4	14.4	13.2	8.81	9.31	4.15	2.43	4.72	7.22	2.39	8.98	3.23	5.92
